Most compounds without a hit are left out; they make up all but 1.3% or so of the library.
MBNL1-CUG inh: blocks human MBNL1 binding to CUG repeat RNA; Q9NR56; TR-FRET MBNL1-His/biotin-(CUG)12 binding, 665/545 ratio; Potency, µM (top dose mostly 57.5 µM), most hits filed as inhibitors; 0.036% of 280,000 active; active = well fitted inhibition curve with a large enough effect in the signal ratio, with a control signal flat, not every such curve was filed as active; inconclusive = small, poorly fitted or top-dose-only effect, or effect the other way, or a change in a side signal; inactive = no such curve, though single readings can be large or run the other way; the % refers to the signal ratio
Target sequence (Q9NR56 whole entry, looked up): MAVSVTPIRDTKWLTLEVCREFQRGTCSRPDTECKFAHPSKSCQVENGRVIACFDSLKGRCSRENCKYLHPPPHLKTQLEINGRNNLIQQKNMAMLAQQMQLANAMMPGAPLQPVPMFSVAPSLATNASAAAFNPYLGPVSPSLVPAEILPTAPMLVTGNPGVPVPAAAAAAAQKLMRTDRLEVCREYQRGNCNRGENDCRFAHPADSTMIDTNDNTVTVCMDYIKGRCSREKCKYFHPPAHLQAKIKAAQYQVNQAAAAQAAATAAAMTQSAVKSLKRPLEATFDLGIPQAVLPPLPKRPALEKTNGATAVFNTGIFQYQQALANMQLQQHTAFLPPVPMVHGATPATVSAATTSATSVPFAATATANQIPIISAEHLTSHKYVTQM
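Compound titration spanned 92 nM–58 uM against the MBNL1-His/biotin-(CUG)12 complex. After 60 min at room temperature with 5 nM streptavidin-XL665 and 0.055 ng/ul terbium anti-His, ratiometric 665/545 nm emission (Ex 340 nm) normalized to controls.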
TRPV1 agonist: activates the human vanilloid receptor TRPV1; Q8NER1; TRPV1-expressing cells, Fluo-8 calcium influx, agonist mode; activation, % at 8.33 µM; 0.19% of 320,000 active; AID 540275; in the data active = activation above about 80%; inconclusive = between about 30% and that limit
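Fluo-8 calcium influx in TRPV1-expressing cells, kinetic read (ex 480/em 520 nm). Compound added and read 3 min for agonist activity, followed by capsaicin at EC20 final and 2 min further read for enhancement.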
KCNH2 WT inh: inhibitors of human wildtype KCNH2 potassium channel; 0.37% of 340,000 active; activity change, % at 1.84 µM; AID 720551; Q12809; U2OS, BacMam KCNH2, thallium flux FluxOr; stronger effect = lower value;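 active = maximum activity change below -70%; inconclusive = maximum activity change between -70% and -50%; inactive = maximum activity change above -50%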
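U2OS cells transduced with wild-type KCNH2 virus are loaded with FluxOr dye for 45 min, and thallium flux is measured in kinetic reads before and after stimulation buffer. Rate constants are normalized to DMSO controls.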
KCNH2 3.1 inh: inhibitors of human KCNH2 3.1 potassium channel isoform; 0.95% of 340,000 active; U2OS KCNH2 3.1, thallium flux FluxOr; stronger effect = lower value; activity change, % (tested at about 1.8 µM);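 active = maximum activity change below -70%; inconclusive = maximum activity change from -70% to -50%; inactive = maximum activity change above -50%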;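 also: thallium influx rate constant from kinetic fluorescence after stimulation buffer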
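Thallium flux read-out: FluxOr dye with Red40 quencher in HBSS/HEPES, 45 min at RT. Rate constants from kinetic reads were normalized to positive and negative DMSO controls. Cells: U2OS virally expressing the 3.1 isoform.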
TRPV1 potentiator: human TRPV1 potentiation | TRPV1-expressing cells, Fluo-8 calcium influx, capsaicin EC20 potentiation | 0.02% of 320,000 active | potentiation, % at 8.33 µM | AID 540277; in the data active = potentiation above about 80%; inconclusive = between about 30% and that limit
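Fluo-8 calcium influx in TRPV1-expressing cells, kinetic read (ex 480/em 520 nm). Compound added and read 3 min for agonist activity, followed by capsaicin at EC20 final and 2 min further read for enhancement.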
Numbers stand for hits; n = inactive; u = inconclusive; x = no result given.

SMILES	MBNL1-CUG inh	TRPV1 agonist	KCNH2 WT inh	KCNH2 3.1 inh	TRPV1 potentiator
COc1ccccc1C(CCN(Cc1cccs1)C(C)=O)c1ccco1 (configuration not stated)	n	n	n	-74	n
CC(=O)N(Cc1ccccc1)C1CC(=O)N(Cc2ccccc2)C1=O (configuration not stated)	x	x	n	n	x
CC(NC(=O)COC(=O)CCN1C(=O)C2CC=CCC2C1=O)c1ccc(Br)cc1 (configuration not stated)	x	n	n	n	n
O=C(Cc1ccc([N+](=O)[O-])cc1)N1CCN(c2ccc([N+](=O)[O-])cc2)CC1	u	u	u	-90.6	n
CCOCCCNC(=O)CN1C(=O)CSc2cc(S(=O)(=O)N3CCCCCC3)ccc21	n	n	n	n	n
CN1CCc2nc(SCc3ccc(C(C)(C)C)cc3)c(C#N)cc2C1	n	n	n	n	n
OCCNCc1c(OCc2ccc(Cl)cc2)ccc2ccccc12	u	n	-128	-105	n
COc1ccc(NC(C)=O)cc1CP(=O)(c1ccccc1)c1ccccc1	n	n	n	n	n
O=C(C1CCCO1)N1CCN(Cc2c(O)ccc3ccccc23)CC1 (configuration not stated)	n	n	n	-94.9	n
O=C(Cc1ccc(Cl)cc1)NC1CCCCCC1	n	u	n	n	n
COc1ccc(CNC(=O)[C@@H](NC(=O)C2CCN(S(=O)(=O)c3ccc(C)cc3)CC2)C(C)C)cc1OC	n	n	n	-74	n
COc1ccc(CNC(=O)c2ccccc2SCC(=O)N2CCCC2)cc1OC	x	n	n	n	n
CCN(CC)C1=N/C(=C\c2ccco2)C(=O)N1c1ccccc1	x	n	-82	n	n
COc1ccc(NC(=S)Nc2ccc3nccnc3c2)cc1	x	n	n	n	n
O=C(COC(=O)c1ccccc1Cl)NC(=O)NCc1ccccc1	n	n	-139	-226	n
CC(=O)c1ccc(-c2ccc(C(=O)NC3CCCCCC3)o2)cc1	u	n	n	n	n
COc1ccc(CNC(=O)COC(=O)c2cc(-c3cccs3)nc3ccccc23)cc1OC	n	88	n	n	n
CCOc1ccc(CN2CCN(Cc3cccn3-c3ncccn3)CC2CCO)cc1 (configuration not stated)	n	n	u	-111	n
Cc1cc(C)nc(SCNC(=O)c2ccc(Cl)cc2)n1	n	n	n	-101	n
O=C(CN1CCC(n2nnc3cc(C(F)(F)F)ccc32)CC1)Nc1ccc2c(c1)CCC2	n	n	n	-78	n
COc1cc(C2SCCS2)cc(Br)c1Oc1ncccc1[N+](=O)[O-]	x	x	n	n	x
CC(=O)c1cn(N(C)c2ncc(C(F)(F)F)cc2Cl)c(=O)[nH]c1=O	x	n	n	n	n
CCOC(=O)c1cc2c(ccn2C)n1Cc1ccccc1Cl	n	n	x	-88.6	n
CC(C)CCNC(=O)CCn1c(=S)oc2ccccc21	n	n	n	x	n
CCOc1ccc(S(=O)(=O)Nc2ncn[nH]2)cc1	n	n	n	n	n
SMILES	MBNL1-CUG inh	TRPV1 agonist	KCNH2 WT inh	KCNH2 3.1 inh	TRPV1 potentiator
CCN(C(=O)COC(=O)CNC(=O)c1ccc(C)s1)c1ccccc1	n	n	n	n	n
O=C(Cn1cc(Cl)ccc1=O)c1ccc(Cl)cc1	x	n	-134	x	n
O=C(CCSc1ccc(Cl)cc1)NCc1ccncc1	n	86	n	n	n
Cc1cccc(NC(=O)C2CCCN2/C=C/C(=O)C(F)(F)F)c1C (configuration not stated)	n	n	n	n	n
Cc1cc(S(=O)(=O)N2CCC(N3CCCCC3)CC2)ccc1-n1cnnn1	n	n	n	n	n
COC(=O)CCN1CCc2cc(N=Nc3ccc([N+](=O)[O-])cc3)ccc21	n	n	n	n	n
CN1CCN(c2ccc(C(=O)c3ccc(Br)cc3)cc2[N+](=O)[O-])CC1	u	n	n	-81.3	n
OCC[C@H]1C[C@@H](O)[C@H](O)[C@]2(OCc3ccccc32)O1	x	n	n	-89	n
Cc1ccc(C(=O)N/C(=C\c2cn(C)c3ccccc23)C(=O)NCCN2CCOCC2)cc1	u	n	n	n	u
CCCCN(CC)CCNC(=O)c1cn(-c2ccc(Cl)cc2)c(=O)c2ccccc12	n	n	u	-78	n
Cc1cc(N2CCN(C)CC2)nc2ccc(NC(=S)NCCC(C)C)cc12	n	n	n	n	n
CC[C@@H]1CC=C[C@H]2[C@H]1C(=O)N(Cc1ccccc1)[C@H]2c1ccoc1	n	n	n	n	n
O=C(c1cccc(S(=O)(=O)N2CCOCC2)c1)N(Cc1ccc(F)cc1)Cc1ccco1	n	n	n	-135.0	n
CN(C(=O)CC(NC(=O)c1ccccc1Cl)c1ccccc1)c1ccccc1 (configuration not stated)	n	n	n	n	n
CC1CCCCC1NC(=O)COC(=O)COc1ccccc1F (configuration not stated)	x	x	n	n	x
CCCN1CCC(=O)N([C@H](CSc2ccc(Br)cc2)Cc2ccccc2)CC1	n	u	-89.5	-101.0	n
CCc1sc(C(=O)N(CCOC)c2c(N)n(Cc3ccccc3)c(=O)[nH]c2=O)cc1C	x	x	n	n	x
COC(=O)c1c(NC(=O)CCCC(=O)O)sc(C)c1C	n	n	n	-83	n
CC[C@]12c3[nH]c4cc(-c5ccco5)ccc4c3CCN1C(=O)[C@@H](CC(=O)NCc1cccc(C(F)(F)F)c1)C[C@@H]2C(=O)N1CCN(C(=O)c2ccco2)CC1	x	x	n	n	x
COc1ccc(CNC(=O)CCC(=O)c2ccc(F)cc2)cc1OC	x	x	n	n	x
S=c1nc(Cc2ccc(Cl)cc2)[nH]c2ccccc12	n	n	-150.2	n	n
N/C(=N\N=C/c1ccc(Br)cc1)N/N=C\c1ccc(Br)cc1	n	n	n	u	n
Cc1ccc(SC[C@H](Cc2ccccc2)N2CC[C@@H](C)CCC2=O)cc1	n	u	n	-125.9	n
CCn1c(CN2CCN(Cc3ccc(C)cc3)C(CCO)C2)nc2ccccc21 (configuration not stated)	n	n	n	-98	n
CCNC(=O)N(C)C[C@H]1N[C@@](CC)(C(=O)OC)[C@H]2C(=O)N(Cc3ccccc3)C(=O)[C@@H]12	x	x	n	n	x
SMILES	MBNL1-CUG inh	TRPV1 agonist	KCNH2 WT inh	KCNH2 3.1 inh	TRPV1 potentiator
COC(=O)c1ccccc1-c1c2ccc(=N)cc-2oc2cc(N)ccc12	x	123	-118	u	n
O=C(Nc1ccc(S(=O)(=O)N2CCOCC2)cc1)c1ccc(S(=O)(=O)N2CCOCC2)cc1	n	u	n	n	n
CN1CCC(N(C)CC(=O)Nc2ccc3c(c2)OC(F)(F)O3)CC1	x	x	n	n	x
CC(=O)NC(=S)Nc1ccc(N2CCOCC2)c(S(=O)(=O)Nc2cc(Cl)ccc2Cl)c1	n	n	u	-82	n
COc1ccc(/C=C/C(=O)Nc2cccnc2Cl)cc1	u	84.9	n	n	n
CCOC(=O)c1cc2c(ccn2C)n1Cc1ccccc1C	n	n	n	n	n

Compound activity (PubChem)
